SMILES strings stand for the structures. Where “and” joins values, the source holds several entries; their conditions need not be identical. Equal entries are not always repeated. A structure can be active in one record and inactive in another. Calls of active or inactive are those of the source. Rule for the calls: active = hit-call score of the fitted dose curve at least 0.9, where 1 is the maximum; inactive = score below 0.9.

A short description of this test: APR_HepG2_NuclearSize_24hr: Apredica 24-hour HepG2 Assay for Nuclear Size (AID 2282907). To be noted: high-content imaging, actives raise or lower the signal. The method, then: APR_HepG2_24hr is a cell-based, multiplexed-readout assay that uses HepG2, a human liver cell line, with measurements taken at 24 hours after chemical dosing in a 384-well plate.APR_HepG2_NuclearSize_24hr is one of 10 assay component(s) measured or calculated from the APR_HepG2_24hr assay. It is designed to make measurements of cell phenotype, a form of morphology reporter, as detected with fluorescence intensity signals by HCS Fluorescent Imaging technology.Data from the assay component APR_HepG2_NuclearSize_24hr was analyzed into 1 assay endpoint. This assay endpoint, APR_HepG2_NuclearSize_24hr, was analyzed with bidirectional fitting relative to DMSO as the negative control and baseline of activity. Using a type of morphology reporter, measures of all nuclear dna for gain or loss-of-signal activity can be used to understand the signaling at the nuclear-level. Furthermore, this assay endpoint can be referred to as a primary readout, because this assay has produced multiple assay endpoints where this one serves a signaling function. To generalize the intended target to other relatable targets, this assay endpoint is annotated to the cell morphology intended target family, where the subfamily is organelle conformation.
Cells were treated with dimethyl sulfoxide (DMSO) as a solvent control at a final concentration of 0.5% v/v or with compounds in DMSO with a resulting final DMSO concentration of 0.5% v/v. Compound treatment was done at concentrations of 0.39, 0.78, 1.56, 3.12, 6.24, 12.5, 25, 50, 100, and 200 uM in duplicate on each plate. Cells were treated with compounds for 1, 24, or 72 hr. Carbonyl […] m-chloro-phenylhydrazone (CCCP) and taxol were used as positive controls for mitochondrial function and cytoskeletal stability, respectively; DMSO served as the negative control for this experiment. Cells were fixed by the direct addition of 50 uL formaldehyde in Hank's Balanced Salt Solution (HBSS) to a final concentration of 3.7%. After incubation in the fixation medium for 30 min at room temperature (293-298 K), cells were rinsed twice with HBSS and treated with cell permeabilization buffer (16 uL of 0.5% Triton X-100) for 10 min at room temperature (293-298 K) before labeling. For mitochondrial membrane potential and mitochondrial measurements, pre-fixed cells were incubated with 50 uL of MitoTracker Red CMXRos (Invitrogen) at a concentration of 250 nM for 30 min before fixation. In the remaining cases, post-fixed cells were labeled by incubation with a multiplexed mixture of primary antibodies in HBSS for 60 min at room temperature (293-298 K) to detect immunoreactivity of c-Jun (1:500), phospho-histone H3 (1:100), phospho-histone H2A.x (1:200), p53 (1:400), alpha-tubulin (1:200) and Hoechst 33342 (2 ug/mL). Cells were labeled for multiplexed imaging on two separate plates: a) Hoechst 33342, MitoTracker Red, phospho-histone H3, and alpha-tubulin, and b) Hoechst 33342, phospho-histone H2A.x, and c-Jun. A final rinse with HBSS (50 uL) was performed before analysis. The primary and secondary antibodies for the proteins were phospho-histone H3 (rabbit anti-phospho-histone H3 and FITC-donkey anti-rabbit IgG), phospho-histone H2A.x (mouse anti-phospho-histone H2A.x and FITC-donkey anti-mouse IgG), c-Jun (rabbit anti-phospho-c-Jun and Cy3-donkey anti-rabbit IgG), p53 (sheep anti-p53 and Cy5-donkey anti-sheep IgG), alpha-tubulin (mouse anti-alpha-tubulin and Cy5-donkey anti-mouse IgG). These antibodies are available as the CellCiphr HepG2 assay kit (Millipore).Digital images of each well were captured using a Cellomics ArrayScan VTI (Thermo Scientific Cellomics) (0.8 NA objective, 0.63x optical coupler, and XF-93 filter set) at 20x magnification. The images were acquired using the autofocus feature of the ArrayScan instrument, which entails the following steps. First, the camera focuses on channel 1 (Hoechst 33342), where nuclei are identified. Second, a Z offset of 1 um is used for capturing mitochondria (MitoTracker Red). […]
Regarding `COC(=O)C(C)Oc1ccc(Oc2ccc(Cl)cc2Cl)cc1` (stereo not given), the molecule was called inactive.
`C=CCC1=C(C)C(OC(=O)C2C(C=C(C)C)C2(C)C)CC1=O` (stereo not given): the concentration at half-maximal activity (AC50) (as a rule, the concentration giving half of the maximal activity seen) is 53.2 µM (active) and the result was inactive.
For the molecule `N#Cc1nn(-c2c(Cl)cc(C(F)(F)F)cc2Cl)c(N)c1S(=O)C(F)(F)F` (stereo not given), the result was inactive.
Same read-out and setting: then `N#Cc1cc(Br)c(O)c(Br)c1`, with “inactive”; and `Fc1ccc(Oc2ccnc3cc(Cl)cc(Cl)c23)cc1`, with “inactive”.
On to `COc1nc(C)nc(NC(=O)NS(=O)(=O)c2ccccc2Cl)n1`, for which the result was inactive.
With `C#CCOS(=O)OC1CCCCC1Oc1ccc(C(C)(C)C)cc1` (stereo not given), the molecule was classed as inactive.
For `C=CCC1=C(C)[C@@H](OC(=O)[C@@H]2[C@@H](C=C(C)C)C2(C)C)CC1=O`, the outcome was inactive.
On to `CN(C)C(=S)SSC(=S)N(C)C`, for which the molecule was called inactive.
Same read-out and setting: then `CCCCOC(=O)c1ccccc1C(=O)OCCCC`, with “inactive”; and `CC1COC(Cn2cncn2)(c2ccc(Oc3ccc(Cl)cc3)cc2Cl)O1` (stereo not given), with “inactive”.
Take `CCCCNC(=O)OCC#CI`: the result was inactive.
Same read-out and setting: then `CCOC(=O)CC(SP(=S)(OC)OC)C(=O)OCC` (stereo not given), with “inactive”; and `CCCCC(CC)COC(=O)c1ccccc1C(=O)OCC(CC)CCCC` (stereo not given), with “inactive”; and `COC(=O)N(OC)c1ccccc1COc1ccn(-c2ccc(Cl)cc2)n1`, with “inactive”.
As for `COc1nc(C)nc(NC(=O)NS(=O)(=O)c2ccccc2CCC(F)(F)F)n1`, the molecule was classed as inactive.
Consider `COc1cnc(OC)n2nc(NS(=O)(=O)c3c(OCC(F)F)cccc3C(F)(F)F)nc12`, for which the molecule was called inactive.
Regarding `CCOC(=O)C(Cl)Cc1cc(-n2nc(C)n(C(F)F)c2=O)c(F)cc1Cl` (stereo not given), the outcome was inactive.
As for `COC(=O)C=C(C)OP(=O)(OC)OC`, the molecule was called inactive.
Turning to `CCc1nn(C)c(C(=O)NCc2ccc(C(C)(C)C)cc2)c1Cl`, the outcome was inactive.
For `O=C(O)c1nc(Cl)ccc1Cl`, the molecule was classed as inactive.
For the molecule `CCNc1nc(Cl)nc(NC(C)C)n1`, the molecule was called inactive.
Take `CC1=C(C(=O)Nc2ccccc2)SCCO1`: the outcome was inactive.
On to `COc1ccc(C(c2ccc(OC)cc2)C(Cl)(Cl)Cl)cc1`, for which the outcome was inactive.
`COP(N)(=O)SC` (stereo not given): the molecule was classed as inactive.
As to `Oc1ccccc1-c1ccccc1`, the call was inactive.
Still for that read-out and setting: then `N#CC(CCc1ccc(Cl)cc1)(Cn1cncn1)c1ccccc1` (stereo not given), with “inactive”; and `CCON=C(CC)C1=C(O)CC(c2c(C)cc(C)cc2C)CC1=O` (stereo not given), with “inactive”.
The same measure, in the same setting: then `Cc1cc(Cl)ccc1OCC(=O)O`, with “inactive”.
With `COP(=S)(OC)Oc1nc(Cl)c(Cl)cc1Cl`, the result was inactive.
`CON(C)C(=O)Nc1ccc(Cl)c(Cl)c1`: the molecule was classed as inactive.
`CCOc1cc(Oc2ccc(C(F)(F)F)cc2Cl)ccc1[N+](=O)[O-]`: the outcome was inactive.
Still for that read-out and setting: then `CS/C(C)=N/OC(=O)N(C)SN(C)C(=O)O/N=C(\C)SC`, with “inactive”; and `O=C(Nc1ccccc1)Nc1ccnc(Cl)c1`, with “inactive”.
Take `CCCN(CCC)c1c([N+](=O)[O-])cc(S(N)(=O)=O)cc1[N+](=O)[O-]`: the molecule was called inactive; the half-maximal activity concentration (AC50) is 68.3 µM (active) and 117 µM (active).
Take `COC(=O)c1ccccc1C(=O)OC`: the result was inactive.
In the case of `OC(c1ccc(Cl)cc1)(c1cncnc1)c1ccccc1Cl` (stereo not given), the result was inactive.
Still for that read-out and setting: then `CC(C)(C)c1ccc(CSc2cnn(C(C)(C)C)c(=O)c2Cl)cc1`, with “inactive”.

Source of the values: PubChem BioAssay (EPA / NIEHS).
